According to PubChem BioAssay (NCATS):

Biological target: Glucocorticoid receptor (Homo sapiens) (UniProt P04150)
Experiment: GR-GFP Redistribution (AID 450;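 active = compounds whose dose series gives a full or clear partial fitted curve of increased nuclear translocation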)
Settings: U2OS GR-GFP nuclear translocation, laser cytometry, 2 h
Potency is the fitted concentration of half-maximal effect.

Glucocorticoid receptor (Homo sapiens), sequence (P04150 whole entry, looked up): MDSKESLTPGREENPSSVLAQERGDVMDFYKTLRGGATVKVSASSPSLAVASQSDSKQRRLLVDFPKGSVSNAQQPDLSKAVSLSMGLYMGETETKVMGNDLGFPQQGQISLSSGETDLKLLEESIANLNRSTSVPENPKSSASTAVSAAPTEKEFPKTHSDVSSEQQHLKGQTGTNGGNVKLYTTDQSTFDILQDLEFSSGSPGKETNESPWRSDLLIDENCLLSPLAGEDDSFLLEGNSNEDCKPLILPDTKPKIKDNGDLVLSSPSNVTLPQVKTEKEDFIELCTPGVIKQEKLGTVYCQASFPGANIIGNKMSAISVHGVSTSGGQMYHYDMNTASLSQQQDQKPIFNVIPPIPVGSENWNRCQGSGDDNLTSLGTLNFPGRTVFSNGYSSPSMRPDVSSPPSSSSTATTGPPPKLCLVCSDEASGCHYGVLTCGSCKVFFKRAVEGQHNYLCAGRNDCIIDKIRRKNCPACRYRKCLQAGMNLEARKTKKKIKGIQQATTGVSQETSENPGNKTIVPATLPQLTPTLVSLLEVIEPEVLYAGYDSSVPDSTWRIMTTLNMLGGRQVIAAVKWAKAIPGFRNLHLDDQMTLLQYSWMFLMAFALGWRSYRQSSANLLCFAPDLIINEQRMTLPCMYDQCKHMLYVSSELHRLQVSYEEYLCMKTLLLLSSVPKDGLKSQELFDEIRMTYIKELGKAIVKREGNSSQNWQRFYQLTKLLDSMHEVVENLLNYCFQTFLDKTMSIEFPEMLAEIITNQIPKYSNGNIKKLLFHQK

Potency, inactive:
Cc1ccccc1-c1nccc(NCc2cccs2)n1 > 46 µM
CN1CCN(c2ncc3nc(-c4ccc(F)cc4)c(=O)n(Cc4cccs4)c3n2)CC1 > 9.22 µM
COc1ccc(-c2nc3cnc(N4CCN(C)CC4)nc3n(Cc3cccs3)c2=O)cc1 > 9.22 µM
FC(F)(F)c1ccccc1-c1nc(NCCN2CCOCC2)c2ccccc2n1 > 46 µM
COc1ccc(-c2nc3cnc(Oc4cccc(Cl)c4)nc3n(C3CC3)c2=O)cc1 > 9.22 µM
N#CCCn1c(=O)c(-c2ccc(F)cc2)nc2cnc(N3CCOCC3)nc21 > 9.22 µM
Cn1c(=O)c(-c2cccs2)nc2cnc(N3CCNCC3)nc21 > 9.22 µM
CS(=O)(=O)Nc1cccc(-c2ccc3ncnc(NC4CC4)c3c2)c1 > 46 µM
CN1CCN(c2ncc3nc(CCc4ccccc4)c(=O)n(C4CC4)c3n2)CC1 > 9.22 µM
COCCn1c(=O)cnc2cnc(Nc3ccccc3)nc21 > 9.22 µM
Cc1ccccc1-c1ccc2ncnc(NC3CC3)c2c1 > 46 µM
c1cncc(CNc2ncncc2-c2cccnc2)c1 > 46 µM
Clc1ccccc1-c1nccc(NCc2cccs2)n1 > 46 µM
O=c1c(-c2ccc(F)cc2)nc2cnc(Oc3ccccc3)nc2n1Cc1cccs1 > 9.22 µM
FC(F)(F)c1ccccc1-c1nc(NCc2cccs2)c2ccccc2n1 > 46 µM
COc1ccc(-n2c(=O)c(-c3ccc(F)cc3)nc3cnc(N4CCOCC4)nc32)cc1 > 9.22 µM
CC(=O)NCCNc1ncnc2ccc(-c3ccoc3)cc12 > 46 µM
COCCNc1ncnc2ccc(-c3cccc(NS(C)(=O)=O)c3)cc12 > 46 µM
c1csc(CNc2ncnc3ccc(-c4ccoc4)cc23)c1 > 46 µM
Cc1ccccc1-c1cc(N2CCN(C)CC2)ncn1 > 46 µM
c1nc(NC2CCNCC2)c2cc(-c3ccoc3)ccc2n1 > 46 µM
COc1ncc2nc(-c3ccc(F)cc3)c(=O)n(C)c2n1 > 9.22 µM
COCCn1c(=O)c(-c2ccc(Cl)cc2)nc2cnc(Nc3ccccc3)nc21 > 9.22 µM
CN1CCN(c2ncc3nc(-c4ccc(Cl)cc4)c(=O)n(-c4ccccc4)c3n2)CC1 > 9.22 µM
COc1cccc(Cn2c(=O)c(-c3cccs3)nc3cnc(N(C)C)nc32)c1 > 9.22 µM
Cc1nc2cnc(OCc3ccccc3)nc2n(C)c1=O > 9.22 µM
COc1ccccc1CCn1c(=O)c(-c2cccc(F)c2)nc2cncnc21 > 9.22 µM
CN(C)c1ncnc2ccc(-c3ccoc3)cc12 > 46 µM
COc1cccc(Nc2ncc3nc(CCc4ccccc4)c(=O)n(C)c3n2)c1 > 9.22 µM
COCCNc1ncnc2ccc(-c3ccccc3C)cc12 > 46 µM
COc1ccc(-c2nc3cnc(Oc4ccccc4)nc3n(CCC#N)c2=O)cc1 > 9.22 µM
COc1cccc(Nc2ncc3nc(-c4ccc(Cl)cc4)c(=O)n(C4CC4)c3n2)c1 > 9.22 µM
CCNc1ncc2nc(-c3cn(C)c4ccccc34)c(=O)n(C)c2n1 > 9.22 µM
CN1CCN(c2ncc3nc(-c4cccc(C#N)c4)c(=O)n(Cc4ccc(F)cc4)c3n2)CC1 > 9.22 µM
COc1ccc(Oc2ncc3nc(-c4ccc(OC)cc4)c(=O)n(C)c3n2)cc1 > 9.22 µM
Cc1nc2cnc(N3CCOCC3)nc2n(C[C@H]2CCCO2)c1=O > 9.22 µM
COc1cccc(Cn2c(=O)c(-c3ccc(F)cc3)nc3cnc(OC)nc32)c1 > 9.22 µM

Biological target: Glucocorticoid receptor (Homo sapiens) (UniProt P04150)
Experiment: GR-EFC Redistribution (AID 451)
Settings: CHO-K1 GR-EFC translocation, beta-gal luminescence, 2 h
Method in brief: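 CHO-K1 cells expressing nuclear EA and GR-ED fragments of b-gal; compounds titrated up to 46 uM final, 2 h at 37 C. GR nuclear translocation read as complemented b-gal luminescence after 1 h RT detection.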

Potency, inactive:
Cc1ccccc1-c1nccc(NCc2cccs2)n1 > 46 µM
CN1CCN(c2ncc3nc(-c4ccc(F)cc4)c(=O)n(Cc4cccs4)c3n2)CC1 > 46 µM
COc1ccc(-c2nc3cnc(N4CCN(C)CC4)nc3n(Cc3cccs3)c2=O)cc1 > 46 µM
FC(F)(F)c1ccccc1-c1nc(NCCN2CCOCC2)c2ccccc2n1 > 46 µM
COc1ccc(-c2nc3cnc(Oc4cccc(Cl)c4)nc3n(C3CC3)c2=O)cc1 > 46 µM
N#CCCn1c(=O)c(-c2ccc(F)cc2)nc2cnc(N3CCOCC3)nc21 > 46 µM
Cn1c(=O)c(-c2cccs2)nc2cnc(N3CCNCC3)nc21 > 46 µM
CS(=O)(=O)Nc1cccc(-c2ccc3ncnc(NC4CC4)c3c2)c1 > 46 µM
CN1CCN(c2ncc3nc(CCc4ccccc4)c(=O)n(C4CC4)c3n2)CC1 > 46 µM
COCCn1c(=O)cnc2cnc(Nc3ccccc3)nc21 > 46 µM
Cc1ccccc1-c1ccc2ncnc(NC3CC3)c2c1 > 46 µM
c1cncc(CNc2ncncc2-c2cccnc2)c1 > 46 µM
Clc1ccccc1-c1nccc(NCc2cccs2)n1 > 46 µM
O=c1c(-c2ccc(F)cc2)nc2cnc(Oc3ccccc3)nc2n1Cc1cccs1 > 46 µM
COc1ccc(Oc2ncc3nc(-c4cn(C)c5ccccc45)c(=O)n(C4CC4)c3n2)cc1 > 46 µM
COc1ccc(-n2c(=O)c(-c3ccc(F)cc3)nc3cnc(N4CCOCC4)nc32)cc1 > 46 µM
CC(=O)NCCNc1ncnc2ccc(-c3ccoc3)cc12 > 46 µM
COCCNc1ncnc2ccc(-c3cccc(NS(C)(=O)=O)c3)cc12 > 46 µM
c1csc(CNc2ncnc3ccc(-c4ccoc4)cc23)c1 > 46 µM
Cc1ccccc1-c1cc(N2CCN(C)CC2)ncn1 > 46 µM
c1nc(NC2CCNCC2)c2cc(-c3ccoc3)ccc2n1 > 46 µM
COc1ncc2nc(-c3ccc(F)cc3)c(=O)n(C)c2n1 > 46 µM
COCCn1c(=O)c(-c2ccc(Cl)cc2)nc2cnc(Nc3ccccc3)nc21 > 46 µM
CN1CCN(c2ncc3nc(-c4ccc(Cl)cc4)c(=O)n(-c4ccccc4)c3n2)CC1 > 46 µM
CN1CCN(c2ccnc(-c3ccoc3)n2)CC1 > 46 µM
COc1cccc(Cn2c(=O)c(-c3cccs3)nc3cnc(N(C)C)nc32)c1 > 46 µM
Cc1nc2cnc(OCc3ccccc3)nc2n(C)c1=O > 46 µM
COc1ccccc1CCn1c(=O)c(-c2cccc(F)c2)nc2cncnc21 > 46 µM
CN(C)c1ncnc2ccc(-c3ccoc3)cc12 > 46 µM
COCCNc1ncnc2ccc(-c3ccccc3C)cc12 > 46 µM
COc1ccc(-c2nc3cnc(Oc4ccccc4)nc3n(CCC#N)c2=O)cc1 > 46 µM
COc1cccc(Nc2ncc3nc(-c4ccc(Cl)cc4)c(=O)n(C4CC4)c3n2)c1 > 46 µM
CCNc1ncc2nc(-c3cn(C)c4ccccc34)c(=O)n(C)c2n1 > 46 µM
CN1CCN(c2ncc3nc(-c4cccc(C#N)c4)c(=O)n(Cc4ccc(F)cc4)c3n2)CC1 > 46 µM
COc1ccc(Oc2ncc3nc(-c4ccc(OC)cc4)c(=O)n(C)c3n2)cc1 > 46 µM
Cc1nc2cnc(N3CCOCC3)nc2n(C[C@H]2CCCO2)c1=O > 46 µM
COc1cccc(Cn2c(=O)c(-c3ccc(F)cc3)nc3cnc(OC)nc32)c1 > 46 µM
